# A number with no mark means an inactive call.
# Legend:
# Assay in all cases: log2 ratio of Biotin-Ahx-Ub-VS probe labelling (fragment/DMSO); higher = less target engagement (more negative = stronger competition), active = hit call of the paper (q ≤ 0.05, log2 ratio ≤ -1)
# Conditions in all cases: compound concentration: 200 uM; treatment time: 3 h
# [1] = target: T1, ALG13 (UniProt Q9NP73)
# T1 sequence (whole entry): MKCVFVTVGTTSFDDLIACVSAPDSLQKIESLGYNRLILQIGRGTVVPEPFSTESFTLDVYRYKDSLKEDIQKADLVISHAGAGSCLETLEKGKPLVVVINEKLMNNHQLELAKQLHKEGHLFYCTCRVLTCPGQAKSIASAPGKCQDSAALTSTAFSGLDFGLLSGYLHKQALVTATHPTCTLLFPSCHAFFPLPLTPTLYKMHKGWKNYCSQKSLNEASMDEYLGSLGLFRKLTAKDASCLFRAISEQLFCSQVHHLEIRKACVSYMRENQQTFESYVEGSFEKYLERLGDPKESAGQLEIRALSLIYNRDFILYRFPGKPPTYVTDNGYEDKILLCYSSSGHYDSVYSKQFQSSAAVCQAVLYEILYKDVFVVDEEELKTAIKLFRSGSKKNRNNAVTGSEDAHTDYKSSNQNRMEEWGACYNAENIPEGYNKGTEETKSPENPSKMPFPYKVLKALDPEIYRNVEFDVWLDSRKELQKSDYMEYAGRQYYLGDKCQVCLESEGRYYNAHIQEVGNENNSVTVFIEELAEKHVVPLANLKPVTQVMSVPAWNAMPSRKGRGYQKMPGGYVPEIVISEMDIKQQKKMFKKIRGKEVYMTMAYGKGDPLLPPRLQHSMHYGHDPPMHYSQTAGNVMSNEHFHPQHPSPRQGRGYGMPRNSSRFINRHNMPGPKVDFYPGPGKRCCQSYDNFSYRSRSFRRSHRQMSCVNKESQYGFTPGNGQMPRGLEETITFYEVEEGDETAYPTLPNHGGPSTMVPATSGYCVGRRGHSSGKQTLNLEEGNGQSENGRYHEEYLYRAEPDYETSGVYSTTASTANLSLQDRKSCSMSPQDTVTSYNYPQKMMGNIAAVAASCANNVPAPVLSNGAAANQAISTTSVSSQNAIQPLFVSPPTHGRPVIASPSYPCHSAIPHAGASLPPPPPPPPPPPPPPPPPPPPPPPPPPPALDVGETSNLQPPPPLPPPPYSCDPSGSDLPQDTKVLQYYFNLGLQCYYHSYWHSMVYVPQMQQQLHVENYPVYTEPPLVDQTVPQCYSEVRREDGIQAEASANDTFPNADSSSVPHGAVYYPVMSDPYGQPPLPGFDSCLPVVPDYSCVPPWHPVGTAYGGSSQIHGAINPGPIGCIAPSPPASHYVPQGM
# Method in brief: (§1)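 Fragment (200 µM) or vehicle was incubated for 3 h with triplicate HEK293T lysate samples of 495 µg, which were then treated with Biotin-Ahx-Ub-VS at 0.5 µM final for 1 h. Labelled DUBs were enriched on NeutrAvidin, digested with LysC and trypsin, and analysed by diaPASEF LC-MS/MS. Values are average log2 fragment/vehicle ratios from an unpaired t-test on global-median-normalised Spectronaut label-free quantities, using proteins with ≥2 unique peptides.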
# [2] = target: ATXN3 (UniProt P54252)
# Sequence of ATXN3 (P54252 whole entry): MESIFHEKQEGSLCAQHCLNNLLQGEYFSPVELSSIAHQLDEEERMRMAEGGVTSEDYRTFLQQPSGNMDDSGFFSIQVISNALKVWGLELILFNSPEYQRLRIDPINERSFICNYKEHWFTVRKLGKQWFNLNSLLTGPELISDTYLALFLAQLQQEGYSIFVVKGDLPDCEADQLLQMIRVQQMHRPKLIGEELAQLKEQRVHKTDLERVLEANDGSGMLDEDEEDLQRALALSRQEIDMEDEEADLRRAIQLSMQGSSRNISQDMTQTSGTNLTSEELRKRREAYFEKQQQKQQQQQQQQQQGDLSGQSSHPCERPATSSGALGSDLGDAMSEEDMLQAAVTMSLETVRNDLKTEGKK
# Method in brief: as §1
# [3] = target: T2, BAP1 (UniProt Q92560)
# T2 sequence (whole entry): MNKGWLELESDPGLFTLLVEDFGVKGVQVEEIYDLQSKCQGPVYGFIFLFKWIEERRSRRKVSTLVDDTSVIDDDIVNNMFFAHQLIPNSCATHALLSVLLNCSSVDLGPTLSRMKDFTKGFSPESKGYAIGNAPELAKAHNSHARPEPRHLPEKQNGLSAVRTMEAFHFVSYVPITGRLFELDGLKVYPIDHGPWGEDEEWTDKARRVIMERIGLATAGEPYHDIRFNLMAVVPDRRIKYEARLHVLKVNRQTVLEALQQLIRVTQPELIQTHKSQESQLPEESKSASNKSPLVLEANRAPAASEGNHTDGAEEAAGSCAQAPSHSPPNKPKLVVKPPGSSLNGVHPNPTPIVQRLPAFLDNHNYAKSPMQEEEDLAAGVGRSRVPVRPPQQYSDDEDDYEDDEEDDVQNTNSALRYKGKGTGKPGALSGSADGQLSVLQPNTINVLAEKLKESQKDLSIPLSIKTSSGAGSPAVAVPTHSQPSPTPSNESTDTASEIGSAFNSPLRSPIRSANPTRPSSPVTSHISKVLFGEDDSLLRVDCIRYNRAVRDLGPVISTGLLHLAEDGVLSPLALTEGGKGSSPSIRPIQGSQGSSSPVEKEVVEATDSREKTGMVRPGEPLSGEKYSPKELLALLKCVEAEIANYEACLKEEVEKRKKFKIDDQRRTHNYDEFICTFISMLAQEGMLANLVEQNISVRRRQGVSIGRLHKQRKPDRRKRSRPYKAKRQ
# Method in brief: as §1
# [4] = target: EIF3F (UniProt O00303)
# Sequence of EIF3F (O00303 whole entry): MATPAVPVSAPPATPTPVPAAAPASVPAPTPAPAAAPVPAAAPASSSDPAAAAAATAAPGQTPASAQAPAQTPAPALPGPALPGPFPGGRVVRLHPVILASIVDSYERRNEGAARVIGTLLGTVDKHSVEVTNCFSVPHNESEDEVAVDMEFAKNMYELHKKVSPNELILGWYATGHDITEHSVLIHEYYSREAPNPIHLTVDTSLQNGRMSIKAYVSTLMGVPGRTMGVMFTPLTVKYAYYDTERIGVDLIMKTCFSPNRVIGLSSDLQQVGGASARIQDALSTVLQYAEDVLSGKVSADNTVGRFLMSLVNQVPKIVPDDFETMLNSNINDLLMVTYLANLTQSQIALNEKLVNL
# Method in brief: as §1
# [5] = target: EIF3H (UniProt O15372)
# Sequence of EIF3H (O15372 whole entry): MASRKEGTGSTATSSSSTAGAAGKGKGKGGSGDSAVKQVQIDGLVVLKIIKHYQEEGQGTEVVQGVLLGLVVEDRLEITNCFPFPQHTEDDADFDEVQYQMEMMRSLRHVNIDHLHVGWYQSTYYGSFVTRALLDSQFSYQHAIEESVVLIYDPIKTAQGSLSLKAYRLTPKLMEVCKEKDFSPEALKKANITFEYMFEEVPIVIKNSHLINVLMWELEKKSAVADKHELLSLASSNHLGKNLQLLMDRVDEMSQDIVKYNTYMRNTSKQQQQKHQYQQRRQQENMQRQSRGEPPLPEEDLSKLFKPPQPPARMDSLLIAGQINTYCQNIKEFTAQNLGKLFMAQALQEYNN
# Method in brief: as §1
# [6] = target: T3, FAM105A (UniProt Q9NUU6)
# T3 sequence (whole entry): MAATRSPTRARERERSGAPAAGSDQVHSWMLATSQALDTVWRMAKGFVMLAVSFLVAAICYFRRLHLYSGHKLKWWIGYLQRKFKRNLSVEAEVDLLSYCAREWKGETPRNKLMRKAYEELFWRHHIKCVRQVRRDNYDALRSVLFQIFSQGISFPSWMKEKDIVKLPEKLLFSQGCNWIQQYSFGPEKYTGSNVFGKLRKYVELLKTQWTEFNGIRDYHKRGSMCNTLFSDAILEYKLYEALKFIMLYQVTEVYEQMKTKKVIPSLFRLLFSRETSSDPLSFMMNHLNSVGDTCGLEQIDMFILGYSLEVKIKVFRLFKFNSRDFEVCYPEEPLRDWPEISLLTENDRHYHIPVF
# Method in brief: as §1
# [7] = target: OTUB1 (UniProt Q96FW1)
# Sequence of OTUB1 (Q96FW1 whole entry): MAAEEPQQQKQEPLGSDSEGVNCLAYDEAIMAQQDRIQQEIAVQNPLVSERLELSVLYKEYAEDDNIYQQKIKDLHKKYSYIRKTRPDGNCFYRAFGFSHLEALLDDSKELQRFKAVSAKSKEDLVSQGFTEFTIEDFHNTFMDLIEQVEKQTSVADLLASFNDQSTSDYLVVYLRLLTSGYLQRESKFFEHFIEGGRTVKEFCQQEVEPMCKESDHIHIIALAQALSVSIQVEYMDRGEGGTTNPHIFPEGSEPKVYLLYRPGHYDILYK
# Method in brief: as §1
# [8] = target: T4, OTUD4 (UniProt Q01804)
# T4 sequence (whole entry): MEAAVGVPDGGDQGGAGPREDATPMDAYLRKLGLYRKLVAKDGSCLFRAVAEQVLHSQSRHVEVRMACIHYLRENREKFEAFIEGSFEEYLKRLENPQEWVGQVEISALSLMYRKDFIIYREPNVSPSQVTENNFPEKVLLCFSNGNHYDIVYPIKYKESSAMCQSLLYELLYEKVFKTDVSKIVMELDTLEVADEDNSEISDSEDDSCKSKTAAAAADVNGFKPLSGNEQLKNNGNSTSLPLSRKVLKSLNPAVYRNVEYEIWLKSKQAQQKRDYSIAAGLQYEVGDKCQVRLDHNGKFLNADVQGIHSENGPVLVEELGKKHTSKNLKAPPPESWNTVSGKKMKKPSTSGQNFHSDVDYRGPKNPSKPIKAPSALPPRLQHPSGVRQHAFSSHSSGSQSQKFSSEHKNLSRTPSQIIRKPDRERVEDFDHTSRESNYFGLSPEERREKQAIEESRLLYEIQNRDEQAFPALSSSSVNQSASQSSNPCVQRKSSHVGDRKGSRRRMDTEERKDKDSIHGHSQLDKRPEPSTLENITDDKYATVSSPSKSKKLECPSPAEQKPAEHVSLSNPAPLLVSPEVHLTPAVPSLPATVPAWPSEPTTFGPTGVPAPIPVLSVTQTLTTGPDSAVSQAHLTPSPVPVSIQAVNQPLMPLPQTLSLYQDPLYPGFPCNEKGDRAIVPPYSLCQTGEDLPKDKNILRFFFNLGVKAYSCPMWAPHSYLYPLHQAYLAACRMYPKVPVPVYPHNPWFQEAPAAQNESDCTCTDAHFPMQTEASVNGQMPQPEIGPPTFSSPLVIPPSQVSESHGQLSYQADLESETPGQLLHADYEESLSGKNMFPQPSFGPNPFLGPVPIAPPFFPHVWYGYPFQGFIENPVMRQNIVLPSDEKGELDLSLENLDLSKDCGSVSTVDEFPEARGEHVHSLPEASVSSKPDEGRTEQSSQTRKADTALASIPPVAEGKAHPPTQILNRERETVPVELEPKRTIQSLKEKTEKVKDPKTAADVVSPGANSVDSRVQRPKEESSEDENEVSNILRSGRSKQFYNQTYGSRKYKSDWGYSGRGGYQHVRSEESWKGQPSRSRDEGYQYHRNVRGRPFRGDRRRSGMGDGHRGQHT
# Method in brief: as §1
# [9] = target: T5, OTUD5 (UniProt Q96G74)
# T5 sequence (whole entry): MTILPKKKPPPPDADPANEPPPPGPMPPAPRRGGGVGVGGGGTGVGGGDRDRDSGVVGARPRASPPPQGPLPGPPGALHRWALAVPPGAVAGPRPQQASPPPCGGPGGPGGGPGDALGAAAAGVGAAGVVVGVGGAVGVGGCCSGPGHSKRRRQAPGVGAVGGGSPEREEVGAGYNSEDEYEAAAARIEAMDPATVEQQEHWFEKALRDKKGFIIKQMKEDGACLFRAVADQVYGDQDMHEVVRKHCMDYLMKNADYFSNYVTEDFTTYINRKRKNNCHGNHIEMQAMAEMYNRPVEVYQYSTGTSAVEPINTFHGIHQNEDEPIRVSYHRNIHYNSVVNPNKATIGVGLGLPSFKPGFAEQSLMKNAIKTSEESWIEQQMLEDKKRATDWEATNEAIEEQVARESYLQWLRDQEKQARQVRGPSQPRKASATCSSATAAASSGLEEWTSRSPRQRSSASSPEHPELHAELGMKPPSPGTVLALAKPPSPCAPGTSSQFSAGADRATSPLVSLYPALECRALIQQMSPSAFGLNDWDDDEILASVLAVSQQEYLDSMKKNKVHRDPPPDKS
# Method in brief: as §1
structure (smiles),measurement,setting,value
NS(=O)(=O)c1ccc(Cl)c(NC(=O)CCl)c1,log2 ratio of Biotin-Ahx-Ub-VS probe labelling,[1],-0.591
same,log2 ratio of Biotin-Ahx-Ub-VS probe labelling,[2],-0.697
same,log2 ratio of Biotin-Ahx-Ub-VS probe labelling,[3],-4.06 (active)
same,log2 ratio of Biotin-Ahx-Ub-VS probe labelling,[4],-0.117
same,log2 ratio of Biotin-Ahx-Ub-VS probe labelling,[5],0.198
same,log2 ratio of Biotin-Ahx-Ub-VS probe labelling,[6],0.226
same,log2 ratio of Biotin-Ahx-Ub-VS probe labelling,[7],-0.37
same,log2 ratio of Biotin-Ahx-Ub-VS probe labelling,[8],-2.55 (active)
same,log2 ratio of Biotin-Ahx-Ub-VS probe labelling,[9],-1.72 (active)

# Source: the supplement of paper PMC11732987, “Enantioselective OTUD7B fragment discovery through chemoproteomics screening and high-throughput optimisation” (Communications Chemistry, 2025)
